In PubChem BioAssay (NCI):
The panel holds about 83,000 compounds, 20% with a hit somewhere; the sample as a whole holds those more often.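 How to read the values: 0–100, growth inhibition (40 = 60% inhibited); 0, no net growth; -100 to 0, cell death (-40 = 40% of starting cells died; -100 = all dead).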 Calls of active or inactive are those of the source. How the source made its calls: active means growth percent below 10; inactive means the rest.

test system: HCC-2998 colon; test: NCI-60 one-dose screen, 48 h (100 = growth as untreated, 0 = no growth, -100 = all killed); settings: 10 µM

Structure (SMILES) | growth
c1ccc([C@H]2CN3CCSC3=N2)cc1 | 119% (inactive)
NC(=O)SCC(=O)Nc1ccc(S(N)(=O)=O)cc1 | 102% (inactive)
Cc1nc2ccc(CN(C)c3ccc(C(=O)N[C@@H](CCC(=O)O)C(=O)O)s3)cc2c(=O)[nH]1 | 28.5% (inactive)
COc1ccc(OC)c(/C=C/c2nc(SCc3ccccc3)n(-c3ccc(Cl)cc3)n2)c1 | 73.1% (inactive)
COc1cc(Cc2cc(-c3ccc(Cl)cc3)n[nH]c2=O)ccc1O | 131% (inactive)
CN(C)C(=S)N/N=C\C=N/NC(=S)N(C)C | 80.4% (inactive)
COc1ccc(N=C2C(=Nc3ccc(OC)cc3)N(c3ccc(N(C)C)cc3)C(=S)N2c2ccc(OC)cc2)cc1 | 105% (inactive)
COC(=O)[C@@H]1[C@H](O)[C@H](C)[C@H](O)[C@@](C)(O)/C=C\C=C(C)C(=O)Nc2c(C)c(OC(C)=O)c3c(c2O)C(=O)C(C)=C2OCOC(=C23)C(C)=C[C@@](C)(O)[C@H](O)[C@@H](C)[C@H]1OC(C)=O | 120% (inactive)
CO/N=C(/C(=O)NC1C(=O)N2C(C(=O)O)=C(COC(N)=O)CSC12)c1ccco1 (stereo not given) | 104% (inactive)
COc1ccc(N2C(=O)C3c4[nH]c5ccc(OCc6ccccc6)cc5c4C4CCC(C(C)C)CC4C3C2=O)cc1 (stereo not given) | 116% (inactive)
CCN(CC)CCNC(=O)c1ccc(NC(C)=O)cc1 | 102% (inactive)
CCOC(=O)C1CCc2c(ccc3ccccc23)N1CCC#N (stereo not given) | 93.5% (inactive)
CN(C)CCN1C(=O)c2cccc3cc(N)cc(c23)C1=O | 15.4% (inactive)
COc1ccc2c(c1)nc(N)c1c3cccnc3cn21 | 20.2% (inactive)
CN1CC[C@@H](c2c(O)cc(O)c3c(=O)cc(-c4ccccc4Cl)oc23)[C@@H](O)C1 | -34% (active)
O=C(/C=C/c1cc2ccccc2[nH]c1=O)c1ccc2c(c1)OCO2 | 105% (inactive)
CCCC1(CC(=O)O)OCCc2c1[nH]c1ccccc21 (stereo not given) | 69.9% (inactive)
C=C(Cl)[C@@](Cl)(CBr)CC[C@@H](Br)C(C)(C)Cl | -96.9% (active)

Structure (SMILES) | growth
CC[C@H](C)C(=O)O[C@H]1CCC=C2C=C[C@H](C)C(CCC3C[C@@H](O)CC(=O)O3)[C@H]21 (stereo not given in full) | 89% (inactive)
CC1CN(Cc2ccccc2)C(=O)NC1=O (stereo not given) | 110% (inactive)
Cc1cccc2c(NCCN(C)C)c3cccc(C(=O)NCCN(C)C)c3nc12 | -22.8% (active)
O=C(CCCCCCC(=O)Nc1cccnc1)NO | 40% (inactive)
CC(C)C[C@H](NC(=O)[C@H](Cc1cccc2ccccc12)NS(=O)(=O)c1cccc2cccnc12)B(O)O | -89.2% (active)
Cc1cc(C)c(NC(=O)c2sc3nc4c(cc3c2N)C(=O)CCC4)c(C)c1 | 30.9% (inactive)
COc1cc(NC(=O)CSc2nc3ccccc3c(=O)n2CCc2ccccc2)cc(OC)c1OC | 35% (inactive)
CCOCCOCCOCCOCCOCCOCCOCCOCCOCCO (tested in a mixture with another compound) | 9.05% (active)
COc1cc(OC)cc(-c2cncn2-c2ccc(-c3nc4cc(OC)cc(OC)c4s3)cc2)c1 | 70.2% (inactive)
COc1ccc(OC)c2c1C(=O)CC2C (stereo not given) | 113% (inactive)
Nc1ncn(C2OC(CO)C(O)C2O)c(=O)n1 (stereo not given) | -1.48% (active)
N#Cc1c(C#N)c(SSc2c(C#N)c(C#N)c(N)n2-c2ccccc2)n(-c2ccccc2)c1N | 96.3% (inactive)
CCCCCCCCCCCCCCCCCCOCC(COCCOCC[N+]1(CCCCCC(=O)[O-])CCCC1)Oc1ncccn1 (stereo not given) | 24.7% (inactive)
O=C1NC(=O)N(Cc2ccccc2)CC1Br (stereo not given) | 95.4% (inactive)
C=C(NC(=O)C(=C)NC(=O)c1csc(C2=NC3c4csc(n4)C4NC(=O)c5csc(n5)C(C(C)(O)C(C)O)NC(=O)C5CSC(=N5)/C(=C/C)NC(=O)C(C(C)O)NC(=O)c5csc(n5)C3(CC2)NC(=O)C(C)NC(=O)C(=C)NC(=O)C(=C)NC(=O)C(C(C)C)NC2C=Cc3c(C(C)O)cc(nc3C2O)C(=O)OC4C)n1)C(N)=O (stereo not given) | -57.2% (active)
O=C1ON=[N+](c2ccc(Cc3ccc([N+]4=NOC(=O)C4CN4CCOCC4)cc3)cc2)C1CN1CCOCC1 (stereo not given) | 80.5% (inactive)
C/C(=N\Nc1nc2ccccc2s1)c1ccncn1 | 46.3% (inactive)
